The source of these data is PubChem BioAssay AID602449 (Sanford-Burnham Center for Chemical Genomics, 2012).

Screen size: about 360,000 compounds; about 5,000 (1.4%) were called active. This is one part of a sample in which actives are shown more often than they occur.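 How the source made its calls: active means inhibition of 50% or more, scaled per plate between neutral and stimulator controls; inactive means the rest.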

The test can be described thus: blockers of Ca2+-induced mitochondrial swelling – biochemical, isolated mouse mitochondria, absorbance, primary screen (AID 602449).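 Further: 0% = DMSO wells given calcium and 100% = 1 mM EGTA wells.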 The conditions noted are these: 30 min, at 10 µM, stronger effect = higher value.
Turning to `Cc1cc(S(=O)(=O)N2CCOCC2)ccc1OCC(=O)Nc1cccc(C(F)(F)F)c1`, the inhibition was -0.9% (inactive).

With `CCC(C)N(C(=O)Cn1nc(C)c([N+](=O)[O-])c1C)C1CCS(=O)(=O)C1` (centres undefined), the inhibition is 0.4% (inactive).

Take `C[C@H](CO)N1C[C@H](C)[C@@H](CN(C)S(=O)(=O)c2ccc(F)cc2)Oc2ccc(NC(=O)CCC(F)(F)F)cc2C1=O`: the inhibition was 0.8% (inactive).

Turning to `CC(=O)Nc1cccc(-c2nc3ccccc3s2)c1C`, the inhibition was -0.5% (inactive).

`COc1ccccc1CNc1nc(Nc2ccccc2Cl)c2sccc2n1`: the inhibition is 74.5% (active).

In the case of `O=[N+]([O-])c1ccc(N/N=C/c2ccccc2)cc1`, the inhibition is 63.2% (active).

With `O=S(=O)(NCC1OCCc2ccccc21)c1ccccc1` (centres undefined), the inhibition is 4.3% (inactive).

Consider `N#Cc1nc(N)nc(N(c2ccccc2)c2ccccc2)n1`, for which the inhibition was 0% (inactive).

Turning to `C/C(=N\NC(=S)NCc1ccccc1)c1ccc(Cl)cc1`, the inhibition was 3.5% (inactive).

On to `CCOC(=O)N1CCC(Nc2c(NCCCN3CCN(c4ccc(OC)cc4)CC3)c(=O)c2=O)CC1`, for which the inhibition was 2.4% (inactive).

Consider `O=C1CCCCC1Sc1ccc(Cl)cc1[N+](=O)[O-]` (centres undefined), for which the inhibition was -0.4% (inactive).

In the case of `Cn1c(-c2sccc2OCc2cccc(C(F)(F)F)c2)n[nH]c1=S`, the inhibition is 0.2% (inactive).

On to `O=C(CCN1C(=O)/C(=C/c2cccs2)SC1=S)NNC(=O)c1cccc(O)c1`, for which the inhibition was 67.7% (active).

As for `CCCCc1ccc(NC(=O)NCc2cccnc2)cc1`, the inhibition was -0.3% (inactive).

As to `COc1ccc(Cl)cc1C(=O)NNC(=S)NC1CCCC1`, the inhibition was -0.5% (inactive).

On to `Cc1cc(OCCCC(=O)Nc2cc(S(=O)(=O)N3CCOCC3)ccc2N2CCOCC2)ccc1Cl`, for which the inhibition was 0.2% (inactive).

On to `CCN1CCC2(CC1)N=C(c1ccc(F)cc1)C(=S)N2C(=O)c1ccc(C)cc1`, for which the inhibition is -2.8% (inactive).

Turning to `CCOC(=O)CNC(=O)/C=C/c1c(Cl)cccc1Cl`, the inhibition was 0.6% (inactive).

As to `Cc1cccc(C(=O)Nc2ccc(Oc3cnccn3)cc2)c1`, the inhibition was 0.7% (inactive).

For `N=c1n(CCc2ccccc2)c2ccccc2n1Cc1ccccc1F`, the inhibition was 8.3% (inactive).

`COc1ccc(CC(=O)NC2CCSc3ccccc32)cc1OC` (centres undefined): the inhibition is -1.7% (inactive).

As for `O=C(/C=C/c1ccc(Cl)cc1)Nc1ccc(S(=O)(=O)Nc2ncccn2)cc1`, the inhibition is -0.3% (inactive).

Consider `Cc1c(C(=O)OC(C)C)sc(NC(=O)c2cccnc2)c1C#N`, for which the inhibition was 67.6% (active).

Take `CC(=O)c1cccc(NC(=O)c2cc(C)nn2-c2ccccc2)c1`: the inhibition is -1.3% (inactive).
